From PubChem
Most compounds without a hit are left out; they make up all but 3.4% or so of the library.
TEAD-YAP inh: TEAD-YAP interaction inhibition, primary screen, TEAD-YAP interaction inhibitor project, luminescence, HEK-TIYL cells. TEAD-Gal4/YAP UAS-luciferase luminescence. inhibition, % at 9.12 µM. actives 1.4% (n = 640,000); in the data active means inhibition above about 32%;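 further: 0% = median of test compound wells and 100% = reference inhibitor wells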
FBW7 activator: FBW7 E3 ligase activators, primary screen, biochemical, AlphaScreen, human; F-box/WD repeat-containing protein 7 (Homo sapiens), Q969H0; AID 1259310, 2017; actives 0.13% (n = 650,000); AlphaScreen FBW7–phospho-cyclin E peptide binding, activator screen; normalized activity (activation), % at 26.1 µM; in the data active means normalized activity above about 1.9%;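 further: purified mutant Fbw7 with reduced substrate affinity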
GPR151 activ: activators of human GPR151, primary screen, cell-based, PathHunter beta-arrestin, luminescence; PathHunter beta-arrestin GPR151 cells; actives 1% (n = 650,000); activation, % at 11.2 µM; G-protein coupled receptor 151 (Homo sapiens), Q8TDV0; in the data active means activation above about 4.9%;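 further: 0% = median of compound wells and 100% = cells with positive control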
MITF primary: MITF inhibitors, primary screen, biochemical, AlphaScreen, human. Microphthalmia-associated transcription factor (Homo sapiens), O75030. AlphaScreen MITF homodimerization, bead proximity signal. inhibition, % at 2.6 µM. actives 0.91% (n = 650,000). AID 1259374, 2018; in the data active means inhibition above about 50%;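 further: 0% = vehicle wells with protein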
Target sequence (O75030 whole entry, looked up): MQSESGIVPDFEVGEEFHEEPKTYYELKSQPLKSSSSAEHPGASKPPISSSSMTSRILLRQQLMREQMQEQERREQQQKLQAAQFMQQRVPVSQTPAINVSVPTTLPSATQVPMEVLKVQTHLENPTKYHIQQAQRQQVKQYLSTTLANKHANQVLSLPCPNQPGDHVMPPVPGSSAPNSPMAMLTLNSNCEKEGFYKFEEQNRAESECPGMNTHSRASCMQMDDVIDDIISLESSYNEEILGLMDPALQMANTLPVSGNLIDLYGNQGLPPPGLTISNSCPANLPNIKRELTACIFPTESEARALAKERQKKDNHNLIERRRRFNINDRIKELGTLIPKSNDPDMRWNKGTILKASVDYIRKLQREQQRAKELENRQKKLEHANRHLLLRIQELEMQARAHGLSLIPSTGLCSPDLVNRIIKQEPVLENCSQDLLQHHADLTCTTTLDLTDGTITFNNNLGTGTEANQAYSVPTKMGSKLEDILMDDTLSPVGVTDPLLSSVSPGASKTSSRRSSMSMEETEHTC
MITF inh conf: MITF inhibitors, retest of hits, confirmation, biochemical, AlphaScreen, triplicate. actives 16% (n = 4,700). AlphaScreen MITF homodimerization, biotin/His-MITF beads. shares compounds with MITF primary. inhibition, % at 2.6 µM. AID 1259372, 2018;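 active means inhibition above a cutoff derived from the DMSO control wells, cut at about 28% in these data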;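 further: 0% = MITF dimer wells with DMSO only; inhibitors lower the bead chemiluminescence by keeping MITF from dimerizing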
AlphaScreen DR: AlphaScreen optical interference compounds, dose response, counter-screen, biochemical, HTS; AID 1259373, 2018; actives 6% (n = 480); AlphaScreen optical interference counterscreen, cell-free; IC50, µM; shares compounds with MITF primary; call rule not given here
AS interf ctr: AlphaScreen optical interference compounds, counter-screen for MITF inhibitor project, biochemical, triplicate; actives 7.6% (n = 4,700); shares compounds with MITF primary; LysRS AlphaScreen counterscreen, signal interference; inhibition, % at 2.6 µM;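 active means inhibition above a cutoff derived from the DMSO control wells, cut at about 30% in these data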
An asterisk follows results filed as active; x = not tested or not shown.

SMILES	TEAD-YAP inh	FBW7 activator	GPR151 activ	MITF primary	MITF inh conf	AS interf ctr	others
CC(C)(C)C(=O)COc1ccc2c(C(F)(F)F)cc(=O)oc2c1	6	0	0	6	x	x
CCOc1cc(CN2CCN(Cc3cc(OC)c(OC)c(OC)c3)CC2)ccc1OC	-8	0	2	71*	-17	0
CCCC(=O)Nc1ccc2c(c1)C(=O)N(C1CCCCC1)C2=O	11	0	-1	58*	-5	-8
CCNC(=S)NNC(=O)c1ccccc1OC	-5	0	0	0	x	x
CC1=C(C(=O)Nc2ccc(C)c(Cl)c2)C(c2ccc(N(C)C)cc2)NC(=S)N1 (configuration not stated)	-3	0	1	4	x	x
CCn1c(SCC(=O)Nc2nccs2)nnc1-c1ccccc1O	-6	0	1	2	x	x
O=C(CNC(=O)c1cccc(Br)c1)N/N=C/c1cn[nH]c1-c1ccccc1	7	0	0	2	x	x
O=[N+]([O-])c1cccc(CN2CCC(N3CCCCCC3)CC2)c1	1	1	3	67*	2	6
O=S(=O)(c1ccc(F)cc1)N1CCN(Cc2cccc(Br)c2)CC1	7	0	0	60*	6	6
C=CCNC(=O)C1CCCN1C(=O)NC1CCCCC1 (configuration not stated)	9	0	1	66*	5	10
COc1ccc(-c2nc(NC3CCN(Cc4ccccc4)CC3)c3ncn(C(C)C)c3n2)cc1	-3	0	-3	10	x	x
c1ccc2c(c1)ncn2CC1CCCCC1	2	1	0	13	x	x
CC#CC(=O)N1CCC(Cc2ccc(OC)cc2)(C(=O)OCC)CC1	-31	0	2	95*	2	-6
O=C(Nc1cc(C(=O)N2CCCC2)ccc1N1CC2CC(C1)c1cccc(=O)n1C2)c1cccs1 (configuration not stated)	10	0	-2	3	x	x
O=C(NCc1cccs1)c1nn2c(C(F)(F)F)cc(-c3ccco3)nc2c1Br	-4	0	-1	78*	5	20
Cc1ccc(S(=O)(=O)N/N=C/c2ccccc2O)cc1	2	0	1	-11	x	x
Cc1ccc(C(=O)N/C(=C\c2ccccc2F)C(=O)N2CC3CC(C2)c2cccc(=O)n2C3)cc1C (configuration not stated)	1	0	-1	1	x	x
CS(=O)(=O)Nc1ccc(C(=O)NCc2ccccn2)cc1	-5	1	1	70*	-6	-8
CCC1(C)N=C(c2ccccc2)C(=S)N1 (configuration not stated)	-28	0	1	17	x	x
CCC1CN(CCNC(=O)/C=C/c2ccncc2)Cc2cc(OC)ccc2O1 (configuration not stated)	3	0	-1	-6	x	x
CC1CCC(N2CCN(CC3CC=CCC3)CC2)CC1 (configuration not stated)	2	0	-1	62*	2	0
CCc1ccc(C(=O)NC(C(=O)NCC2CCCO2)C(C)C)cc1 (configuration not stated)	1	1	1	67*	10	7
CCOC(=O)CCNC(C)C1COc2ccccc2O1 (configuration not stated)	4	0	1	51*	11	13
Cn1cnc(-c2ccc3cnc(Nc4ccc(-n5cnc(N6CCOCC6)n5)cc4)nc3c2)n1	1	1	1	30	x	x
COc1ccc2nc3c(cc2c1)c(N)nn3C(=O)c1ccc([N+](=O)[O-])cc1Cl	-9	0	-1	-11	x	x
SMILES	TEAD-YAP inh	FBW7 activator	GPR151 activ	MITF primary	MITF inh conf	AS interf ctr	others
O=C(c1cccnc1)N1CCN(Cc2ccncc2)CC1	14	0	-2	86*	7	15
COc1cc(CN2CCN(Cc3ccccc3F)CC2)cc2c1OCO2	-6	0	-1	81*	0	6
COc1cccc(COCC(O)CN2CC3(C)CC2CC(C)(C)C3)c1 (configuration not stated)	2	0	-1	68*	11	10
C=CCc1cc(OC)ccc1OCCCCn1cncn1	5	0	-1	76*	-20	0
O=C(CCCCC(=O)Nc1ccc(F)cc1)Nc1ccc(F)cc1	11	1	-1	56*	2	1
COc1ccccc1N(CC(N)=O)S(C)(=O)=O	-4	0	-1	-2	x	x
O=C(/C=C/c1ccccc1)Nc1nnc(SCC(=O)Nc2ccc(F)cc2)s1	-12	-1	3	-5	x	x
O=C(O)c1ccc(NC2OC(CO)C(O)C2O)cc1 (configuration not stated)	3	0	-2	66*	57*	7	AlphaScreen DR=>5.6
O=C(NC(=S)Nc1ccc(Cc2ccncc2)cc1)c1ccc(Cl)cc1Cl	22	0	0	-2	x	x
Cc1cccc(OCC(=O)NCc2nc(-c3ccccc3)no2)c1C	9	0	1	0	x	x
CS(=O)(=O)N(CC(=O)Nc1ccc(F)cc1)c1ccc(Oc2ccccc2)cc1	-22	1	1	68*	7	16
NC(=O)c1c(NC(=O)CCSc2ccccc2)sc2c1CCCC2	-57	0	-1	6	x	x
C=CCN(c1ccccc1)S(=O)(=O)c1ccc(F)c(C(=O)Nc2ccc(CC)cc2)c1	32	0	1	4	x	x
CCCCCCCNC(=O)COc1ccc2c(c1)C(=O)CC(C)(C)O2	3	0	1	-12	x	x
COC(=O)c1cccc(NC(=O)NC2CC3CCC(C2)N3Cc2cccs2)c1 (configuration not stated)	1	0	0	-13	x	x
C=CCN1C(=O)/C(=C\c2cccc(Cl)c2)C(C(=O)OC)=C1C	0	0	0	-6	x	x
Cc1cc(C)nc(NS(=O)(=O)c2ccc(N3C(=O)C=CC3=O)cc2)n1	-4	-1	1	61*	37*	5	AlphaScreen DR=>6.5
COc1ccc(CN2CCN(CCOc3ccccc3)CC2)c(OC)c1OC	0	0	-1	72*	2	10
O=C(c1ccc([N+](=O)[O-])cc1)N1CCSC1c1ccc(Br)cc1 (configuration not stated)	0	2	-1	70*	-13	-3
O=[N+]([O-])c1cc([N+](=O)[O-])c2cc[nH]c2c1	-2	0	0	69*	0	4
CSc1ccccc1NC(=O)CN(C)C(C)C(=O)NCc1ccc2c(c1)OCO2 (configuration not stated)	9	0	4	88*	-3	13
CCc1nn(-c2ccccc2)c2nc(-c3cc(Br)ccc3O)c3cc(OC)c(OC)cc3c12	0	0	-1	6	x	x
Cc1cc(OCCN2CCN(Cc3ccccc3)CC2)ccc1[N+](=O)[O-]	-2	0	-1	82*	0	-2
CCOC(=O)CNC(=O)/C(=C\c1ccc([N+](=O)[O-])cc1)NC(C)=O	4	0	0	-4	x	x
COc1cccc(CN2CCN(C(=O)c3ccncc3)CC2)c1	0	0	0	81*	26	-15
C=CCNc1nc(-c2ccccn2)nnc1-c1ccccc1	-5	-1	3	70*	69*	100*
